# Source: PubChem BioAssay
# Shown are actives, neighbours in structure and some others; about 3.6% of the full set was active somewhere.
# Autofluor counter: flagged as autofluorescent in microsphere protease counterscreen; compound autofluorescence counterscreen, microsphere flow cytometry; hits give high values; fluorescence intensity (no concentration beside the values); actives 3.1% (n = 360,000); AID 624483; in the data active = fluorescence intensity above about 16000; inconclusive = no clear call, values can overlap the other calls
# BoNT-F LC inh: BoNT/F light chain protease inhibitors, primary screen, biochemical, flow cytometry, MLPCN library; Botulinum neurotoxin type F light chain protease (Clostridium botulinum); Multiplex microsphere protease cleavage assay; inhibition, % at 10 µM; actives 0.22% (n = 360,000); in the data active = inhibition above about 35%, passing the limit was not always enough; inconclusive = no clear call, values can overlap the other calls; also: plate controls were buffer without enzyme for full effect and enzyme alone for no effect
# Anthrax LF inh2: Bacillus anthracis LF protease inhibitors, primary screen, biochemical, multiplex microsphere, MLPCN library; inhibition, % at 10 µM; multiplex microsphere protease cleavage assay; actives 0.12% (n = 360,000); Lethal factor (Bacillus anthracis), P15917; also: plate controls were buffer without enzyme for full effect and enzyme alone for no effect
# Target sequence (P15917 whole entry, looked up): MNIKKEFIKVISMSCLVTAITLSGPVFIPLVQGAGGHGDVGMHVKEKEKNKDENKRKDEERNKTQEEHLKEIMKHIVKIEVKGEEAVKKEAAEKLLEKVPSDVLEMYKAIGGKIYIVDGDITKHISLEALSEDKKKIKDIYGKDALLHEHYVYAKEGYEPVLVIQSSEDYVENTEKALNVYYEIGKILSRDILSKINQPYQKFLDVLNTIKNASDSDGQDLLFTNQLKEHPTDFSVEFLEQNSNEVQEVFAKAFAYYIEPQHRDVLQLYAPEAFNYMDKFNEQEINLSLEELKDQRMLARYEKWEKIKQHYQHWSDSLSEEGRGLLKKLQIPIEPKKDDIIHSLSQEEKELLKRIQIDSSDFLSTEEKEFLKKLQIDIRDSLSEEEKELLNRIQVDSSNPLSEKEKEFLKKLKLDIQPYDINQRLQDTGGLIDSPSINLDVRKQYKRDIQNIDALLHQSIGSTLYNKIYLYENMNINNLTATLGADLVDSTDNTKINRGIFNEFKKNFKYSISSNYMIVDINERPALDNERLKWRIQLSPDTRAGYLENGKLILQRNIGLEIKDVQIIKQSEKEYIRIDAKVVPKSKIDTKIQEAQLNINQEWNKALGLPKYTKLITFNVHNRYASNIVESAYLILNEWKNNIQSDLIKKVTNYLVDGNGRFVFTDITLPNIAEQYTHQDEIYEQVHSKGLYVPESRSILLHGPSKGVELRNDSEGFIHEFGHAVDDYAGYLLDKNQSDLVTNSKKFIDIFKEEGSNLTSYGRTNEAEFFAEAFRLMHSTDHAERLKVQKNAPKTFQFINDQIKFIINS
# MazF activator: activators of E. coli MazEF toxin-antitoxin RNase, primary screen, biochemical, fluorescence, uHTS. Endoribonuclease toxin MazF (Escherichia coli (strain K12)), P0AE70. FAM/BHQ RNA-DNA oligo cleavage fluorescence, 5 h. activation, % at 20 µM. actives 0.32% (n = 350,000). AID 504720, 2011; in the data active = activation above about 50%
# BoNT-A LC inh2: BoNT/A light chain protease inhibitors, primary screen, biochemical, flow cytometry, MLPCN library; Botulinum neurotoxin type A light chain protease (Clostridium botulinum A str. ATCC 3502); actives 0.17% (n = 360,000); multiplex microsphere protease substrate cleavage; inhibition, % at 10 µM; also: plate controls were buffer without enzyme for full effect and enzyme alone for no effect
# * hit, by the source's call; ? = inconclusive; . = no result given; + = active, no number. Rule as the data show it, unless noted: active = inhibition above about 30%; inconclusive = no clear call, values can overlap the other calls; inactive = below that.
SMILES,Autofluor counter,BoNT-F LC inh,Anthrax LF inh2,MazF activator,BoNT-A LC inh2
O=C(C[n+]1cc(Br)cc2ccccc21)c1ccc(Cl)cc1,6803,31.9,20.4,-10.6,103.8*
CC(=O)Nc1ccc(NC(=O)c2ccccc2N(C)S(C)(=O)=O)cc1,24126*,-8.7,-2.0,-2.1,-4.1
COc1cccc(COC(=O)c2nn(-c3ccccc3)nc2N)c1,2012,0.8,0.7,1.3,0.7
CCOc1ccc(-n2c(SCc3ccc([N+](=O)[O-])cc3)nnc2-c2ccc(OC)cc2)cc1,2585,-6.3,-0.1,-4.1,-0.6
Cn1c2ccccc2c2nnc(SC3CCOC3=O)nc21 (centres undefined),23365*,-0.5,0.5,6.6,-0.2
COc1cc(/C=N/Nc2nn3cnnc3c3ccccc23)ccc1O,21210*,-3.2,-3.3,2.0,?
CC1=Nc2cc(Cl)ccc2Oc2ccccc21,4419,3.4,-1.6,10.4,-0.9
COc1ccc(-c2ccc(SCC(=O)N3CCOCC3)nn2)cc1OC,11309,7.2,0.2,-13.2,0.0
Cc1cc(/C(N)=N/OC(=O)c2ccccc2Cl)no1,.,.,.,3.2,.
CSc1ccccc1C(=O)NC1CCCCC1,22309*,0.8,-5.4,-0.2,2.2
CC(C)Oc1ccc(C(=O)NCc2cccs2)cc1,23288*,-1.7,-0.4,3.7,?
Cc1ccc(NC(=O)CN2C(=O)N/C(=C\c3ccco3)C2=O)cc1,3841,7.1,-2.2,5.7,0.1
CC(C)Oc1ccc(CCc2n[nH]c(=S)n2-c2ccccc2)cc1,5043,-0.4,-10.3,-31.6,1.1
CCOc1nc(-c2ccccc2)ccc1-c1noc(-c2cccs2)n1,20998*,7.6,0.2,-23.9,2.9
COCCCN1C(=O)c2ccc(C(=O)NCCc3ccccc3)cc2C1=O,4312,?,-1.3,3.5,-1.4
CCc1ccc(-c2nc(CN3CCCC(C(=O)NCCc4ccc(OC)c(OC)c4)C3)c(C)o2)cc1 (centres undefined),21829*,1.6,-5.5,-6.9,?
COc1ccc2c(c1)CCc1c(C(=O)NCCN3CCOCC3)noc1-2,10269,-7.2,-2.0,1.0,-0.4
COc1ccc(-c2ccc(SCC(=O)N3CCCC3)nn2)cc1OC,19444*,6.4,0.3,7.6,3.3
Cc1ccc(S(=O)(=O)N2CCC(C(=O)N[C@@H](C)C(=O)NCC3CCCO3)CC2)cc1 (some centres undefined),4287,-2.3,-3.3,3.3,-0.3
Cc1nc(-c2ccccc2)sc1C(=O)O,4649,2.4,0.1,-12.3,0.1
O=C(NCc1ccccc1)C1CCCN(C(=O)Nc2ccccc2)C1 (centres undefined),20689*,-4.9,-6.0,-4.5,?
COc1cc(C(=O)NCC(c2cccs2)N2CCOCC2)c([N+](=O)[O-])cc1OC (centres undefined),6483,-10.7,-2.8,0.9,-2.5
O=C(NC1CCCC1)C1c2ccccc2OCC(=O)N1C1CC1 (centres undefined),5844,1.6,-5.7,.,-0.5
Cc1cc(C)nc(N2CCCC(C(=O)Nc3ccc4c(c3)OCO4)C2)n1 (centres undefined),20510*,-2.7,-1.2,0.6,-1.5
CC1(C)CC(NC(=O)C23CCC(C)(C2Br)C3(C)C)CC(C)(C)N1 (centres undefined),3593,34.6*,5.0,-1.3,5.9
SMILES,Autofluor counter,BoNT-F LC inh,Anthrax LF inh2,MazF activator,BoNT-A LC inh2
CC(C)c1ccc(/C=N/NC(=O)CC(=O)NC2CCCCC2)cc1,2146,-4.5,-3.4,-1.6,-0.6
CC(C)c1ccc(O)c(NC(=O)c2cccnc2)c1,20393*,-1.2,-2.1,-6.5,-1.2
O=C(C1CCC(C(=O)N2CCc3ccccc32)CC1)N1CCc2ccccc21 (centres undefined),2801,-3.8,1.6,-2.6,-0.6
CN(C(=O)Cn1c(=O)oc2ccccc21)C1CCCCC1,3868,-2.2,-3.1,0.6,-0.3
COc1ccc(NC(=O)CC2C(=O)N(c3cccc(OC)c3)C(=O)N2CCC(C)C)cc1 (centres undefined),19759*,-1.3,1.1,-0.5,3.5
CCOC(=O)c1ccc(N2C(=O)c3n[nH]c(C)c3C2c2ccco2)cc1 (centres undefined),3064,8.1,5.1,1.8,-0.2
CCOC(=O)N1CCN(C(=O)CCCn2c(=S)[nH]c3ccccc3c2=O)CC1,3846,6.8,-1.7,-6.3,0.0
CS(=O)(=O)N1CCCC(C(=O)Nc2ccc(F)cc2F)C1 (centres undefined),4434,-1.0,-9.2,0.8,-0.5
CCN(CC)S(=O)(=O)c1ccc(Cl)c(C(=O)OC)c1,17005*,-3.6,0.8,1.1,?
CC[C@]12c3[nH]c4cc(-c5ccco5)ccc4c3CCN1C(=O)[C@@H](CC(=O)NC/C=C(\C)CCC=C(C)C)C[C@@H]2C(=O)N1CCN(C(=O)C2CC2)CC1,4245,-8.0,-7.6,-6.8,-0.1
O=c1cc(O)c2c(=O)n(-c3ccccc3)c3ccccc3c2o1,4355,9.8,1.6,11.8,0.9
Cc1ccc(O)c(C(=O)c2coc(=N)c(C(=O)NC(C)C)c2)c1,20781*,-0.1,-4.2,8.2,?
CCc1nnc(NC(=O)CSc2nnc3scc(-c4ccc(C)cc4)n23)s1,21013*,-0.9,0.5,-13.4,-1.8
COc1ccccc1CNC(=O)c1c(N)n(CCCN2CCOCC2)c2nc3ccccc3nc12,18665*,2.0,0.9,-27.3,13.1
O=P(Cc1ccccn1)(c1ccccc1)c1ccccc1,24061*,-3.3,-3.2,2.5,-2.5
CCSc1nnc(-c2cccnc2)n1-c1ccc(Cl)c(C)c1,17981*,7.5,-7.5,-3.5,6.3
O=C1OCCC1Sc1nnc(-c2cccc(Br)c2)o1 (centres undefined),20056*,0.2,-3.4,0.1,1.5
O=C(C[n+]1cc(Br)cc2ccccc21)c1ccc(Br)cc1,6312,-1.2,45.3*,14.9,120.0*
Cc1ccc(NC(=O)C2c3ccccc3Oc3ccccc32)nc1,4787,0.2,-5.3,-1.2,-0.4
CCN(C(=S)NC(=O)c1ccccc1Br)C1CCCCC1,2604,0.6,-2.0,-1.2,-0.4
O=C(NCCC1=CCCCC1)C1CCN(S(=O)(=O)N2CCOCC2)CC1,20881*,-4.1,-1.6,-13.3,-2.0
Cc1cc(N2C(=O)C(O)=C(C(=O)c3cccs3)C2c2ccc(F)cc2)no1 (centres undefined),5894,-1.6,-5.8,-5.8,-0.3
CC(CN1CCN(C)CC1)OC(=O)c1ccc(Cl)cc1Cl (centres undefined),16186*,-1.3,-4.2,3.0,?
Cc1nc(CC(=O)c2ccc(O)cc2O)cs1,22193*,-11.7,-2.4,1.9,?
